In PubChem BioAssay (NCI):
About 83,000 compounds went through this panel and 20% of them were active in at least one assay; those are over-represented in the sample as a whole.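 Treatment: one concentration, 48 hours, 96-well format. Scoring: percent growth, with anything below 10 considered active.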 Values without a mark were called inactive. Calls of active or inactive are those of the source.

Key:
Assay in all cases: NCI-60 one-dose screen, 48 h (100 = growth as untreated, 0 = no growth, -100 = all killed)
[1] = test system: HCT-15 colon; details: 10 µM unless noted
[2] = test system: HT29 colon; details: 10 µM unless noted
[3] = test system: SNB-75 CNS; details: 10 µM unless noted
[4] = test system: SNB-19 CNS; details: 10 µM unless noted
[5] = test system: U251 CNS; details: 10 µM unless noted
[6] = test system: PC-3 prostate; details: 10 µM unless noted
[7] = test system: SK-MEL-5 melanoma; details: 10 µM unless noted
[8] = test system: UACC-62 melanoma; details: 10 µM unless noted
[9] = test system: LOX IMVI melanoma; details: 10 µM unless noted
[10] = test system: SK-MEL-28 melanoma; details: 10 µM unless noted
[11] = test system: SK-MEL-2 melanoma; details: 10 µM unless noted
[12] = test system: EKVX NSCLC; details: 10 µM unless noted
[13] = test system: SN12C renal; details: 10 µM unless noted
[14] = test system: UO-31 renal; details: 10 µM unless noted
[15] = test system: TK-10 renal; details: 10 µM unless noted
[16] = test system: ACHN renal; details: 10 µM unless noted
[17] = test system: HL-60(TB) leukemia; details: 10 µM unless noted
[18] = test system: CCRF-CEM leukemia; details: 10 µM unless noted
[19] = test system: CAKI-1 renal; details: 10 µM unless noted
[20] = test system: A498 renal; details: 10 µM

| SMILES | growth [1] | growth [2] | growth [3] | growth [4] | growth [5] | growth [6] | growth [7] | growth [8] | growth [9] | growth [10] | growth [11] | growth [12] | growth [13] | growth [14] | growth [15] | growth [16] | growth [17] | growth [18] | growth [19] | growth [20] |
| --- | --- | --- | --- | --- | --- | --- | --- | --- | --- | --- | --- | --- | --- | --- | --- | --- | --- | --- | --- | --- |
| CC1(C)N=C(N)N=C(N)N1c1cccc(CCCCc2ccc(Cl)c(S(=O)(=O)F)c2)c1 | 66.6% | 12.5% | 62.2% | 45.9% | 35.3% | 24.1% | 16.4% | 15.3% | 16.5% | 70.2% | 52.3% | 51.5% | 30.5% | 92.4% | 55.5% | 87.5% | 18.8% | 28.1% | – | – |
| Clc1ccc(COC(Cn2ccnc2)c2ccc(Cl)cc2Cl)cc1 (configuration not stated) | 53% | 43.6% | 93.3% | 78% | 64.4% | 21.1% | 49.5% | 52.6% | 31.6% | 83.9% | 68.9% | 30.7% | 68.4% | 20.7% | 62% | – | -40.2% (active) | 30.6% | 21.4% | 43.4% |
| COC(=O)[C@@H](C)C[C@H](Cc1cn(C)c2ccccc12)NC(=O)c1csc([C@@H](C[C@H](C(C)C)N(C)C(=O)[C@@H](NC(=O)[C@H]2CCCCN2C)C(C)C)OC(C)=O)n1 | 9.96% (active) | 3.4% (active) | 59% | 35.6% | 15.4% | 24.3% | -38.4% (active) | 47.8% | 19.1% | 60.6% | 39% | 46.4% | 23.5% | 34.1% | 28.1% | 18.8% | -39.1% (active) | 10.8% | – | -1.42% (active) |
| CC(=O)O[C@H](C[C@H](C(C)C)N(C)C(=O)[C@@H](NC(=O)[C@H]1CCCCN1C)C(C)C)c1nc(C(=O)NC2CCC(C(=O)O)CC2)cs1 (some centres not stated) | 70.6% | 17.7% | -1.9% (active) | 40.9% | 33.2% | 48.5% | 49.8% | 28% | 35.5% | 71.4% | 37.4% | 57.8% | 13.4% | 76.4% | 73.8% | 86.8% | -22.2% (active) | 12.8% | – | – |
| COc1ccc([As]=[As]c2ccc(OC)c(NCS(=O)(=O)O)c2)cc1NCS(=O)(=O)O (configuration not stated) | -72.2% (active) | 39.8% | 36.9% | 0.15% (active) | -43% (active) | 32.5% | 1.61% (active) | 17% | 5.45% (active) | 0.0807% (active) | 23.9% | 0.829% (active) | 12.4% | 25.7% | -16.2% (active) | 46.6% | -7.43% (active) | -13.9% (active) | – | – |
| COc1cccc(C=NC(Cc2cnc[nH]2)C(=O)O)c1O (configuration not stated) | 108% | 100% | 86.3% | 96.1% | 102% | 51.5% | 94.2% | 95.6% | 100% | 103% | 70% | 102% | 97.5% | 84.1% | 139% | – | 189% | 69.6% | 86.5% | 98.2% |
| O=c1[nH]c2ccc([N+](=O)[O-])cc2c(=O)o1 | 99% | 113% | 113% | 102% | 106% | 92.8% | 95.3% | 100% | 99.9% | 105% | 111% | 107% | 98.2% | 90.7% | 104% | 93.3% | – | 96.1% | – | – |
| C[C@@H]1O[C@@H](O[C@H]2C[C@@H](O)[C@]3(CO)C4C(CC[C@]3(O)C2)[C@@]2(O)CC[C@H](C3=CC(=O)OC3)[C@@]2(C)C[C@H]4O)[C@H](O)[C@H](O)[C@H]1O (some centres not stated) | -74.6% (active) | -85.2% (active) | -83.9% (active) | -94.6% (active) | -97.3% (active) | 6.86% (active) | -95.5% (active) | -66.5% (active) | -88.2% (active) | -87.6% (active) | -59.9% (active) | -74.3% (active) | -22.5% (active) | -87.3% (active) | -65% (active) | – | -53.2% (active) | -12% (active) | -73.4% (active) | -6.39% (active) |
| Clc1cc(N2CC2)nc(N2CC2)n1 | 72.5% | 79.8% | 70.6% | 65.9% | 67.9% | 65.2% | 73.9% | 54.4% | 51.7% | 92.1% | 91% | 107% | 48.5% | 74.7% | 104% | 22.2% | – | 54.8% | – | 104% |
| CCOC(=O)[C@@H](C)C[C@H](Cc1ccccc1)NC(=O)c1csc([C@@H](C[C@H](C(C)C)N(C)C(=O)CNC(=O)[C@H]2CCCCN2C)OC(C)=O)n1 | 12.8% | 4.5% (active) | -13.4% (active) | 17.4% | 18.7% | 22.7% | 13.5% | 29.8% | 34.3% | 57.1% | 28.1% | 34.8% | 36% | 39.7% | 65.7% | 43.7% | -32.3% (active) | 5.17% (active) | – | – |
| CC(=O)ONc1ccc([N+](=O)[O-])c(C(F)(F)F)c1 | 108% | 108% | 82.9% | 107% | 104% | 95.4% | 109% | 96.8% | 98.8% | 110% | 102% | 87.6% | 107% | 77.2% | 112% | – | 90% | 97.7% | – | 103% |
| CC[C@H](NC(=O)[C@H]1CCCCN1C)C(=O)N(C)[C@H](C[C@@H](OC(C)=O)c1nc(C(=O)N[C@@H](Cc2ccccc2)C[C@H](C)C(=O)O)cs1)C(C)C | 6.42% (active) | 2.74% (active) | 24.9% | 17.6% | 14.9% | 22.9% | -40.3% (active) | 27.1% | 13.2% | 73.7% | 36.8% | 40.6% | 17.1% | 41.7% | 69% | 34.4% | – | 1.98% (active) | – | -8.18% (active) |
| COC(=O)[C@@]1(C)CC[C@]2(C)CC[C@]3(C)C4=CC=C5C(=CC(=O)C(O)=C5C)[C@]4(C)CC[C@@]3(C)[C@@H]2C1 | -83.7% (active) | -74.1% (active) | -78.9% (active) | -94.2% (active) | -97.4% (active) | -88.5% (active) | -97.1% (active) | -92.7% (active) | -90.5% (active) | -92.9% (active) | -87.6% (active) | -77.8% (active) | -88.2% (active) | -99.4% (active) | -95.7% (active) | -100% (active) | – | -41.2% (active) | – | -97.9% (active) |
| CCCCN1CCCC[C@@H]1C(=O)N[C@H](C(=O)N(C)[C@H](CCc1nc(C(=O)N[C@@H](Cc2ccccc2)C[C@H](C)C(=O)OC)cs1)C(C)C)[C@@H](C)CC | 41.4% | 35.2% | 70.3% | 62.5% | 58.3% | 40.8% | 34.8% | 47% | 78.2% | 81.1% | 24.8% | 61.2% | 77.6% | 48% | 69.2% | 52.2% | 27.5% | 61.6% | – | 32.9% |
| C[C@]12CC[C@H]3[C@@H](CC[C@]4(O)C[C@@H](O[C@@H]5O[C@H](CO)[C@@H](O[C@@H]6OC[C@@H](O)[C@H](O)[C@H]6O)[C@H](O)[C@H]5O)CC[C@]34C=O)[C@@]1(O)CC[C@@H]2C1=CC(=O)OC1 | -9.5% (active) | 3.12% (active) | 28% | 26% | 4.09% (active) | 4.54% (active) | -14.1% (active) | 1.05% (active) | -37.3% (active) | 41.6% | -32.6% (active) | -59.9% (active) | -32.1% (active) | 6.18% (active) | -6.98% (active) | -34.3% (active) | – | -14.5% (active) | – | -9.04% (active) |
| CC1=C(CCCNS(C)(=O)=O)C2=C(C)C3(CC3)[C@@](C)(O)C(=O)C2=C1 | 4.29% (active) | -2.04% (active) | -60.6% (active) | 8.19% (active) | 1.79% (active) | 6.58% (active) | -89.8% (active) | -52.7% (active) | 2.21% (active) | -28.4% (active) | -44.7% (active) | 1.61% (active) | 8.84% (active) | -32.6% (active) | -14.9% (active) | – | 14% | 90.9% | – | -43.2% (active) |
